Measured values published in ChEMBL document CHEMBL2218924, “A broad activity screen in support of a chemogenomic map for kinase signalling research and drug discovery” (Biochem J, 2013).

Legend:
[1] = target: T1, Ephrin type-A receptor 3 (Homo sapiens) (UniProt P29320); conditions: at 10 µM
T1 sequence (whole entry): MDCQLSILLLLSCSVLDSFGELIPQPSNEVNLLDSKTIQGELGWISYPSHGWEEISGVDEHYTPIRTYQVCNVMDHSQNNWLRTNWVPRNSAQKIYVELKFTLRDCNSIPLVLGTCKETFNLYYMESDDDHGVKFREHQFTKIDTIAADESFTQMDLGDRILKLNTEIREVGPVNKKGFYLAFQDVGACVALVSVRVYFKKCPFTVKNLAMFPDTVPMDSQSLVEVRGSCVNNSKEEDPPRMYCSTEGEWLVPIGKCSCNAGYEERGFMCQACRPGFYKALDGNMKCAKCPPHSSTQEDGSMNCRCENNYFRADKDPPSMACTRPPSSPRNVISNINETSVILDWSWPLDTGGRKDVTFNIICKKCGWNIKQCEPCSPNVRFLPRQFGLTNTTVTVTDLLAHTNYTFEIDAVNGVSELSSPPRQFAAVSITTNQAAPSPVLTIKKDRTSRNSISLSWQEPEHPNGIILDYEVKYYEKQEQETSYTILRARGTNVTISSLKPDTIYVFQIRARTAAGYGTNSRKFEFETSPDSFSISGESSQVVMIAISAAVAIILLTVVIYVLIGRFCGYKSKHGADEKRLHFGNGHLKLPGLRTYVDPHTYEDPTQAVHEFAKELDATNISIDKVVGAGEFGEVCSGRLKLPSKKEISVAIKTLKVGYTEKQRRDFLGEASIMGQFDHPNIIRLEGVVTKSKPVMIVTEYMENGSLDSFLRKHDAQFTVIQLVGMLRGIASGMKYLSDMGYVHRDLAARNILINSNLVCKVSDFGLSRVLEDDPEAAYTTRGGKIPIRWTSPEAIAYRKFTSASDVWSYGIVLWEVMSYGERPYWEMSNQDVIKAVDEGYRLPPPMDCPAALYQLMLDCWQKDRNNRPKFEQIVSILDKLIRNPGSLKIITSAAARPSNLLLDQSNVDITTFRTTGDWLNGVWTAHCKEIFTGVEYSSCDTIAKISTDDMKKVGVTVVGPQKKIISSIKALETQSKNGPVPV

[2] = target: Ephrin type-A receptor 7 (Homo sapiens) (UniProt Q15375); conditions: at 1 µM
Chain of Ephrin type-A receptor 7 (Homo sapiens) (Q15375 28-998 limits assumed): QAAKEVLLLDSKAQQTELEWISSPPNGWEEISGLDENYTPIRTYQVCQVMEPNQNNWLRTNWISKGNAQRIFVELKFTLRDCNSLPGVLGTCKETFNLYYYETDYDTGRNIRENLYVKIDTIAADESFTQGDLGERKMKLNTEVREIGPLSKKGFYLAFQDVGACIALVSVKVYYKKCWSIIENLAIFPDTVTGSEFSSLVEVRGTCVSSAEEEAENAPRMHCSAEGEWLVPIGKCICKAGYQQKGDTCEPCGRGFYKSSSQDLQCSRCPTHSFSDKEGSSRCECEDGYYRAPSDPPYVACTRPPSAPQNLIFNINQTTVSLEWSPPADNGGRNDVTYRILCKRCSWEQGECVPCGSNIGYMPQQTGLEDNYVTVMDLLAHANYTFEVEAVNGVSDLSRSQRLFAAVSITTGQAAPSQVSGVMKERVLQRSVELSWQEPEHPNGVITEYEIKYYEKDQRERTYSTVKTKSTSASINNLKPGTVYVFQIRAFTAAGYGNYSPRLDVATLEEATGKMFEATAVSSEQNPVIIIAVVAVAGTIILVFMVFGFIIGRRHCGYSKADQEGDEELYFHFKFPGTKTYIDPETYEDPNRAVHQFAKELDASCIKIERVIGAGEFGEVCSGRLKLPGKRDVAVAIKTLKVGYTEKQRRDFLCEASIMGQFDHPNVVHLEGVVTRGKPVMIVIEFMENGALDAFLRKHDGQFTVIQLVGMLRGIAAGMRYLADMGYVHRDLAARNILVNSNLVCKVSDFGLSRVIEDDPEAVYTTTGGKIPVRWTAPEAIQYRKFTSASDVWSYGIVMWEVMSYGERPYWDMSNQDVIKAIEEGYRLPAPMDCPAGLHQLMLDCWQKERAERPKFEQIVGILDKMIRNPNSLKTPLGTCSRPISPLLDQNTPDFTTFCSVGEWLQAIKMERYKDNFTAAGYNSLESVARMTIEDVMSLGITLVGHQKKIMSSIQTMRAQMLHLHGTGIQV

[3] = target: Ephrin type-A receptor 7 (Homo sapiens) (UniProt Q15375); conditions: at 10 µM
[4] = target: T2, Ephrin type-A receptor 8 (Homo sapiens) (UniProt P29322); conditions: at 1 µM
T2 sequence (whole entry): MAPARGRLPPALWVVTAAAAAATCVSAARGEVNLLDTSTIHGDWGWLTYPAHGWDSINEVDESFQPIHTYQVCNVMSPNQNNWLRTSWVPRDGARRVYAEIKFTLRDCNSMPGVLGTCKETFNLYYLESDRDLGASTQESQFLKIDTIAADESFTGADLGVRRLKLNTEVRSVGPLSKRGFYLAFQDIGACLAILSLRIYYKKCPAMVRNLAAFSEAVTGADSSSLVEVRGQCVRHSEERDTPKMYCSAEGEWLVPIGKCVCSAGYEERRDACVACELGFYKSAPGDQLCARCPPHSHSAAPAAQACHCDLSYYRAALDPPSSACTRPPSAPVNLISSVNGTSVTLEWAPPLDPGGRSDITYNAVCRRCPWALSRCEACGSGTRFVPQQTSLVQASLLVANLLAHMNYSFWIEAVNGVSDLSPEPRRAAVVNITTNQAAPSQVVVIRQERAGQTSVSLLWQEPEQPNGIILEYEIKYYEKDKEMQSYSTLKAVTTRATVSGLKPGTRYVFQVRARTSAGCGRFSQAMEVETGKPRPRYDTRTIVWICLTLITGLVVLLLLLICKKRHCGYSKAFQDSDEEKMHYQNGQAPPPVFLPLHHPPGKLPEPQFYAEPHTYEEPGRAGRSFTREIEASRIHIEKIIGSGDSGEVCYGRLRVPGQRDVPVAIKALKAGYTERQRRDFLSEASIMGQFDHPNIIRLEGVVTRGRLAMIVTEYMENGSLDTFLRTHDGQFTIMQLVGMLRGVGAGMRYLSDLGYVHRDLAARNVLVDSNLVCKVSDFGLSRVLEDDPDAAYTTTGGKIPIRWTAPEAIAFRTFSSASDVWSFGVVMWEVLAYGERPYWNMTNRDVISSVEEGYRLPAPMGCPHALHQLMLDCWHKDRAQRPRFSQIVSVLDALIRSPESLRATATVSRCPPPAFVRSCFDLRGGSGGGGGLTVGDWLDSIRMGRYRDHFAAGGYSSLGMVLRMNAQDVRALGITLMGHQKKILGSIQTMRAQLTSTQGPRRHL

[5] = target: T2, Ephrin type-A receptor 8 (Homo sapiens); conditions: at 10 µM
[6] = target: Receptor tyrosine-protein kinase erbB-4 (Homo sapiens) (UniProt Q15303); conditions: at 1 µM
Chain of Receptor tyrosine-protein kinase erbB-4 (Homo sapiens) (Q15303 whole entry): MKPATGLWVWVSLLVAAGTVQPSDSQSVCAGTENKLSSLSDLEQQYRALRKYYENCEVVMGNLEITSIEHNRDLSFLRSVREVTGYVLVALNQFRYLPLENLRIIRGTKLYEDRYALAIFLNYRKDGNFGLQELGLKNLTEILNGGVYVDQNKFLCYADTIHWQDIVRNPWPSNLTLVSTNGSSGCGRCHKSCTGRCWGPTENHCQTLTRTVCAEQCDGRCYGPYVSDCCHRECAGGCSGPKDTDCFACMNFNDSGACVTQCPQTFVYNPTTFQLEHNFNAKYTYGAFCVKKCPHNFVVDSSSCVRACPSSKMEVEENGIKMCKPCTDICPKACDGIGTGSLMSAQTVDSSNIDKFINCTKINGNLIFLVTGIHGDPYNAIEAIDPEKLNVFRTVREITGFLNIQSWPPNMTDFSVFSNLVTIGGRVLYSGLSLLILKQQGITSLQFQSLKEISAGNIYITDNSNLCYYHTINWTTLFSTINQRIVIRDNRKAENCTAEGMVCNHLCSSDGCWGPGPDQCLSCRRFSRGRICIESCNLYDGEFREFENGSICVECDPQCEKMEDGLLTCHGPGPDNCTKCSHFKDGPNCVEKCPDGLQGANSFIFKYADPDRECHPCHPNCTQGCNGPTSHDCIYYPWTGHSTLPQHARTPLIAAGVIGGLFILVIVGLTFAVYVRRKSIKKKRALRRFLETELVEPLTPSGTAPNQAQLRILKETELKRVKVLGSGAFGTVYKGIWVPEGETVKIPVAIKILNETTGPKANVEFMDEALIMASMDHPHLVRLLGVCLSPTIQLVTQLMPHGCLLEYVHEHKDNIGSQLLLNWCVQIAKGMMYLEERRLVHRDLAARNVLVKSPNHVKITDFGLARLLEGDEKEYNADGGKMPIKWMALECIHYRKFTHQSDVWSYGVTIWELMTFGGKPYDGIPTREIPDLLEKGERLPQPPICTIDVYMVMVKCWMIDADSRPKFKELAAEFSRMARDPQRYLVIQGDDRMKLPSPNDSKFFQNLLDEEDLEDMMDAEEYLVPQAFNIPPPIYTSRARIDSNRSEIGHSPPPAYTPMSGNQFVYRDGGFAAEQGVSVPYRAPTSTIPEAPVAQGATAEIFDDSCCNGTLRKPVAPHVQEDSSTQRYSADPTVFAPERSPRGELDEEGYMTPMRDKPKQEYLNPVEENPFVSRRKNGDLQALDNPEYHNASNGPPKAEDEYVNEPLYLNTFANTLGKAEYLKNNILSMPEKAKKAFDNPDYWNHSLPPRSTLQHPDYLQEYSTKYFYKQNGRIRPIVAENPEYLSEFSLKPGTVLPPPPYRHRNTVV

[7] = target: Receptor tyrosine-protein kinase erbB-4 (Homo sapiens) (UniProt Q15303); conditions: at 10 µM
[8] = target: Ephrin type-A receptor 5 (Homo sapiens) (UniProt P54756); conditions: at 10 µM
Chain of Ephrin type-A receptor 5 (Homo sapiens) (P54756 whole entry): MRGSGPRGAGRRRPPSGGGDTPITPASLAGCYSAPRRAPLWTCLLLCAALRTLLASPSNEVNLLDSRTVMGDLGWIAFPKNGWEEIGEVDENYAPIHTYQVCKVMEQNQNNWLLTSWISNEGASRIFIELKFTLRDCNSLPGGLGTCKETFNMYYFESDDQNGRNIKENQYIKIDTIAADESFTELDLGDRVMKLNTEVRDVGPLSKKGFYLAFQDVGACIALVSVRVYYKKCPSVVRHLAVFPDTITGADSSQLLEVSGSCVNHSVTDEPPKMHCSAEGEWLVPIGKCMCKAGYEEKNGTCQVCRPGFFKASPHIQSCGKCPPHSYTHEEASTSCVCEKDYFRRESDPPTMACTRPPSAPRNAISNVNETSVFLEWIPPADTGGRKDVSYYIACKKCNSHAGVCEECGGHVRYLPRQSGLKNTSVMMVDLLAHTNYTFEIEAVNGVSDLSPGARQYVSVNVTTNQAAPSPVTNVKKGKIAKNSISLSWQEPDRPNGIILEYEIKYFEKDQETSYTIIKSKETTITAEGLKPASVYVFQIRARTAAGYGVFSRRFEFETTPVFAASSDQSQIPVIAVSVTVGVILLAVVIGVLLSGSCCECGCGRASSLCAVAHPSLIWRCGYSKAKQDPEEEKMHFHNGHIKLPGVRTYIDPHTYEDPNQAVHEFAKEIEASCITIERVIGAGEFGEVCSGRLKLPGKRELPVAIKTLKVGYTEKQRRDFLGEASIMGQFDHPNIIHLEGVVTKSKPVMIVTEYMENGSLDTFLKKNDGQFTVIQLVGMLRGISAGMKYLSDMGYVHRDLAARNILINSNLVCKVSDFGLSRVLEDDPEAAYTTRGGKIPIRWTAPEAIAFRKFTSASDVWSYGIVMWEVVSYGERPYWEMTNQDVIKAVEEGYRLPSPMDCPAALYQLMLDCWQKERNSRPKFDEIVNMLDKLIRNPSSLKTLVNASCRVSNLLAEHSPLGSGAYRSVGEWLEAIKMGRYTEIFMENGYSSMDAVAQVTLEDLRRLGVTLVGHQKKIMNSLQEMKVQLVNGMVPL

[9] = target: T3, Ephrin type-B receptor 1 (Homo sapiens) (UniProt P54762); conditions: at 1 µM
T3 sequence (whole entry): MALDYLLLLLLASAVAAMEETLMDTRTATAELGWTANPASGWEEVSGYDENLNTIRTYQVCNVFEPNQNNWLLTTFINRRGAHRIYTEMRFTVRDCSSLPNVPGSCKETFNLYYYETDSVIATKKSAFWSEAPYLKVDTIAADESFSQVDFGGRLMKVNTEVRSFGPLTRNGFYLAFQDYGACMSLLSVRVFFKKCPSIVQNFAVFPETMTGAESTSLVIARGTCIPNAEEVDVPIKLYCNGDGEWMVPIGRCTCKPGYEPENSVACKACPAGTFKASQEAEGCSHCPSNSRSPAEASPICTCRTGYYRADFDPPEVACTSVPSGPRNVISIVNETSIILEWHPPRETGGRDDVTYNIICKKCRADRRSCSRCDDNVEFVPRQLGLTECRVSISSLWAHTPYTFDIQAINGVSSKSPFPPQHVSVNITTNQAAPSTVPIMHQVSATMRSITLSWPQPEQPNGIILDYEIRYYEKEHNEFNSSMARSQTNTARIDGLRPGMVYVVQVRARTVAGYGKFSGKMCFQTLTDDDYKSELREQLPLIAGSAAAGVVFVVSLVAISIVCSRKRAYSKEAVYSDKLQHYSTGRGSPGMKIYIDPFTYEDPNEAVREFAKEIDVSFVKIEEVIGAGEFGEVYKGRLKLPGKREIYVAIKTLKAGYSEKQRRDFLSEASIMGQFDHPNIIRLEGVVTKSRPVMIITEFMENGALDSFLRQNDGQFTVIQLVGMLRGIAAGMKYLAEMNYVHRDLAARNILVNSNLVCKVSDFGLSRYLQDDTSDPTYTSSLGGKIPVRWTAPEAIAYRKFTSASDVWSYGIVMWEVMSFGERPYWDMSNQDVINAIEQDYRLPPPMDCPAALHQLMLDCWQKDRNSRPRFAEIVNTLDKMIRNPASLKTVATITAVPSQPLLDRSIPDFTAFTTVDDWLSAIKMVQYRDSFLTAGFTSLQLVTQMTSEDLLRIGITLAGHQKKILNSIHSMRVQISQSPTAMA

[10] = target: T3, Ephrin type-B receptor 1 (Homo sapiens); conditions: at 10 µM
[11] = target: T4, Ephrin type-B receptor 3 (Homo sapiens) (UniProt P54753); conditions: at 10 µM
T4 sequence (whole entry): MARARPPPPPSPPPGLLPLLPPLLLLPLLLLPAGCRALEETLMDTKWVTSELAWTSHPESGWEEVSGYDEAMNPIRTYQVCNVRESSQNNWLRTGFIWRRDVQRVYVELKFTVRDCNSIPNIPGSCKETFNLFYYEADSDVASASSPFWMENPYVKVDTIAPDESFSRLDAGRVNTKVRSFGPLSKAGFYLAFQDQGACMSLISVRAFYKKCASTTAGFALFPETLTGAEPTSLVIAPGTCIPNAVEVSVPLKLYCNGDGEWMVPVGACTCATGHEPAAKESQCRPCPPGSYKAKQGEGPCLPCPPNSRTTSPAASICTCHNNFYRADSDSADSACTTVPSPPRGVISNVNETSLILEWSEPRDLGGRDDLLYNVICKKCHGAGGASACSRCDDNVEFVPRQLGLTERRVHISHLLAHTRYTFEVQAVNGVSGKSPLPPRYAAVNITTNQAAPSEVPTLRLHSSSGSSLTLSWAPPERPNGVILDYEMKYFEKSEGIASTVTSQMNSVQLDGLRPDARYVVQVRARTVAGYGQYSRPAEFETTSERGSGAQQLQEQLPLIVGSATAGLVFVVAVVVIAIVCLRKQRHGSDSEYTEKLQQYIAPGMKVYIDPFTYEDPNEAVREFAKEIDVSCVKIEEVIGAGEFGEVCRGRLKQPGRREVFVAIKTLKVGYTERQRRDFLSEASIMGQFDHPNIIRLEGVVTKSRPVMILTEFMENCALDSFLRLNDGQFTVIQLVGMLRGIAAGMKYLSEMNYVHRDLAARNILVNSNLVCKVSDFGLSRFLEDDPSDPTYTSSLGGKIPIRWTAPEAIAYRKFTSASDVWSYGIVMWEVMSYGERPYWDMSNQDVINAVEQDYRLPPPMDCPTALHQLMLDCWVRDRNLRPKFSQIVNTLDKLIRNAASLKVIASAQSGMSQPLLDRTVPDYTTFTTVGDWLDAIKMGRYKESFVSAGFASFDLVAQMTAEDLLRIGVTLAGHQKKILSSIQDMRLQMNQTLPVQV

Structure (SMILES) | residual activity [1] [%] | residual activity [2] [%] | residual activity [3] [%] | residual activity [4] [%] | residual activity [5] [%] | residual activity [6] [%] | residual activity [7] [%] | residual activity [8] [%] | residual activity [9] [%] | residual activity [10] [%] | residual activity [11] [%]
Cc1cccc(-c2[nH]c(C(C)(C)C)nc2-c2ccc3c(c2)OCO3)n1 | 96 | 98 | 94 | 99 | 105 | 94 | 86 |  |  |  | 
Cc1cncc2cccc(S(=O)(=O)N3CCCN(C(=O)CN)C[C@H]3C)c12 | 50 |  | 66 | 98 | 85 | 89 |  | 83 | 75 | 31 | 128
